Data published in PubChem BioAssay.
Active and inactive are the calls of the source. Cut-off read from the data, not from the text of the source, unless noted: active = inhibition above about 80%; inactive = the rest.

What was measured:
[1] = target: 6-phosphogluconate dehydrogenase, decarboxylating (Homo sapiens) (UniProt P52209); assay: inhibition of human phosphogluconate dehydrogenase – biochemical, recombinant enzyme, NADPH absorbance, primary screen (AID 1159550;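 active = at least 20% inhibition of 6-phosphogluconate dehydrogenase activity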); conditions: recombinant 6PGD, NADPH absorbance 341 nm; at 10 µM; stronger effect = higher value
[2] = growth inhibition, single agent or in combination, cell-based, chromothripsis tumors, cisplatin or BGB combos (AID 1671449); conditions: LFS_MB_P medulloblastoma cells;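 note: cells exposed for 96 hours; 0% = vehicle DMSO and 100% = killing by high DMSO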
[3] = growth inhibition, single agent and combos, cell-based, chromothripsis tumors, cisplatin or BGB combos (AID 1671450); conditions: HDN33 neuroblastoma cells, stronger effect = higher value;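 note: cells exposed to compound for four days; 0% = vehicle DMSO and 100% = cell killing by high DMSO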
[4] = growth inhibition, single agents and combos, ICB984, cell-based, cisplatin or BGB combos, synergistic combos for chromothripsis tumors (AID 1671451; call rule not given here;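 note: cells exposed for 96 hours before readout; 0% = vehicle DMSO and 100% = killing by high DMSO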); conditions: ICB984 medulloblastoma cells, drug combinations, stronger effect = higher value
[5] = growth inhibition, single agents and combos, LFS_MB_1R, cell-based, cisplatin or BGB combos, synergistic combos for chromothripsis tumors (AID 1671452); conditions: LFS_MB_1R medulloblastoma cells, stronger effect = higher value;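 note: cells exposed for 96 hours before readout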
[6] = growth inhibition, single agents and combos, HTB85, cell-based, BGB or cisplatin IC20 combos, synergistic combos for chromothripsis tumors (AID 1671453); conditions: HTB85 osteosarcoma cells, drug combinations, stronger effect = higher value;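 note: cells exposed for 96 hours before readout; 0% = vehicle DMSO and 100% = high DMSO killing control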
[7] = growth inhibition, single agents and combos, CRL2098, cell-based, BGB or cisplatin IC20 combos, synergistic combos for chromothripsis tumors (AID 1671454); conditions: CRL2098 osteosarcoma cells, drug combinations, stronger effect = higher value;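 note: cells exposed for 96 h before readout; 0% = vehicle DMSO and 100% = killing by high DMSO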
[8] = growth inhibition, single agents and combos, HD-MB03, cell-based, BGB or cisplatin IC20 combos, synergistic combos for chromothripsis tumors (AID 1671455; in the data active = inhibition above about 83%;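 note: 0% = vehicle DMSO and 100% = high DMSO as cytotoxic control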); conditions: HD-MB03 medulloblastoma cells, stronger effect = higher value
[9] = growth inhibition, single agents and combos, UWB1.289, cell-based, BGB or cisplatin combos, synergistic combos for chromothripsis tumors (AID 1671456); conditions: UWB1.289 ovarian carcinoma cells, stronger effect = higher value;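 note: cells exposed to compound for four days; 0% = vehicle DMSO and 100% = killing by high DMSO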
[10] = growth inhibition, single agents and combos, LFS_MB_2R, cell-based, cisplatin combos, synergistic combos for chromothripsis tumors (AID 1671457); conditions: LFS_MB_2R medulloblastoma cells, stronger effect = higher value;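 note: cells exposed to compound for four days before readout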
[11] = growth inhibition, MDA-MB-436, cell-based, BGB or cisplatin combos, synergistic combos for chromothripsis tumors (AID 1671458; call rule not given here;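 note: cells exposed for 96 hours; 0% = vehicle DMSO and 100% = killing by high DMSO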); conditions: MDA-MB-436 breast carcinoma growth inhibition, drug combinations, stronger effect = higher value
[12] = UWB1.289_BRCA1 ovarian cancer growth, cell-based, BGB or cisplatin combinations (AID 1671459); conditions: UWB1.289 BRCA1 ovarian carcinoma, drug combinations, stronger effect = higher value
[13] = drug combination toxicity in non-malignant astrocytes – cell-based, BGB or cisplatin IC20 combos, cytotoxicity control for chromothriptic childhood tumor combination screen (AID 1671460); conditions: Human astrocytes, viability inhibition, drug combinations, at 0.5 µM, stronger effect = higher value;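 note: cells exposed to compounds for 96 hours before viability readout; 0% = vehicle and 100% = killing control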
[14] = BT084 cell growth, single and combined drugs, ICGC_MB145, cisplatin and BGB IC40 combos (AID 1671461); conditions: BT084 medulloblastoma cells, drug combinations, stronger effect = higher value;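 note: cells exposed to drugs for 96 hours; 0% = vehicle DMSO and 100% = high DMSO full killing control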
[15] = RCMB18 cell growth, single agent and combined, cisplatin and BGB IC40 combos (AID 1671462); conditions: RCMB18 medulloblastoma cells, stronger effect = higher value;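 note: cells exposed to compound for four days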
[16] = CRL1545 cell growth, single agent and combined, cisplatin and BGB IC20 combos (AID 1671464); conditions: CRL1545 osteosarcoma cells, stronger effect = higher value;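 note: cells exposed to compound for 96 hours before readout; 0% = vehicle DMSO and 100% = high DMSO killing control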
[17] = measured here: combination with BGB IC40, at 0.05 µM
[18] = measured here: with BGB IC20 combination, at 0.5 µM
[19] = measured here: with cisplatin IC20 combination, at 0.5 µM
[20] = measured here: combination with cisplatin, at 0.5 µM
[21] = measured here: combination with cisplatin, at 5 µM

Chain of 6-phosphogluconate dehydrogenase, decarboxylating (Homo sapiens) (P52209 whole entry, looked up): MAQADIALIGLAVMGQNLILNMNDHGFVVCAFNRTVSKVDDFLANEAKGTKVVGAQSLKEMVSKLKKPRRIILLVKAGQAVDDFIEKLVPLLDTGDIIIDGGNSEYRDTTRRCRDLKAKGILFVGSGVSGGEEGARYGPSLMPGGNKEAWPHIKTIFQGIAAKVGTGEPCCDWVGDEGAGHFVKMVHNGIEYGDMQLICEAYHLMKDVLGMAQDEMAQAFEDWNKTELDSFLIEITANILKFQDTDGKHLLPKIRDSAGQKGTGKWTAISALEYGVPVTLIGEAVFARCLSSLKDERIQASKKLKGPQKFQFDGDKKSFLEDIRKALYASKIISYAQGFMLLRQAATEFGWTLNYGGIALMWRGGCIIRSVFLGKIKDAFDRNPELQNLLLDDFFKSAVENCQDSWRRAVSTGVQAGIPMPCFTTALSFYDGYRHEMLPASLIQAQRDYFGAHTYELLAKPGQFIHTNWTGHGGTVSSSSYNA

With `CC1(C(=O)O)CCC2(C)CCC3(C)C(=CC(=O)C4C5(C)CCC(OC(=O)CCC(=O)O)C(C)(C)C5CCC43C)C2C1` (centres undefined) as the molecule, how does the inhibition [1] read?
The inhibition was 6.14% (inactive).

And the inhibition ([2]; at 0.5 µM, stronger effect = higher value)?
Its inhibition is -21.3% (inactive).

And the inhibition ([2]; measured here: combination with BGB IC20, at 0.005 µM)?
Its inhibition is -7.44%.

And the inhibition ([2]; measured here: combination with BGB IC40, at 0.005 µM)?
The inhibition was -24.5%.

What about the inhibition [2, 17] of the same molecule?
Its inhibition is -6.64%.

What about the inhibition ([2]; measured here: combination with cisplatin, at 0.5 µM, stronger effect = higher value) of the same molecule?
The inhibition was -25.4%.

What about the inhibition ([2]; measured here: combination with cisplatin, at 5 µM, stronger effect = higher value) of the same molecule?
The inhibition was 6.61%.

What about the inhibition ([3]; BGB combo, at 5 µM) of the same molecule?
The inhibition was -10.4%.

And the inhibition ([3]; at 0.5 µM)?
The inhibition was -10.5% (inactive).

And the inhibition ([3]; cisplatin combo, at 5 µM)?
The inhibition was -11.2%.

What about the inhibition [3, 18] of the same molecule?
Its inhibition is -1.57%.

What about the inhibition [3, 19] of the same molecule?
Its inhibition is -3.76%.

And the inhibition ([3]; single agent, at 5 µM)?
Its inhibition is 0.047%.

And the inhibition ([4]; BGB IC20 combo, at 0.005 µM)?
Its inhibition is -6.54%.

What about the inhibition ([4]; BGB IC40 combo, at 0.005 µM) of the same molecule?
Its inhibition is -25.3%.

What about the inhibition ([4]; BGB IC40 combo, at 0.05 µM) of the same molecule?
Its inhibition is 3.64%.

And the inhibition ([4]; at 0.5 µM)?
Its inhibition is -16.5% (inactive).

What about the inhibition ([4]; cisplatin combo, at 0.05 µM) of the same molecule?
Its inhibition is 3.64%.

And the inhibition ([4]; cisplatin combo, at 0.5 µM)?
The inhibition was -24%.

And the inhibition ([4]; cisplatin combo, at 5 µM)?
Its inhibition is -37.6%.

What about the inhibition ([4]; measured here: 5 uM single agent, at 5 µM) of the same molecule?
The inhibition was -21.7%.

What about the inhibition ([5]; at 0.5 µM) of the same molecule?
The inhibition was -0.8% (inactive).

And the inhibition [5, 17]?
Its inhibition is -15.6%.

What about the inhibition [5, 20] of the same molecule?
Its inhibition is 21.2%.

What about the inhibition [5, 21] of the same molecule?
Its inhibition is -0.5%.

What about the inhibition ([6]; at 0.5 µM) of the same molecule?
The inhibition was -18% (inactive).

And the inhibition ([6]; measured here: with BGB IC20, at 0.5 µM)?
The inhibition was -38.9%.

And the inhibition ([6]; measured here: with BGB IC20, at 5 µM)?
Its inhibition is -13.2%.

What about the inhibition ([6]; measured here: with cisplatin IC20, at 0.5 µM) of the same molecule?
Its inhibition is -4%.

What about the inhibition ([6]; measured here: with cisplatin IC20, at 5 µM) of the same molecule?
The inhibition was -11%.

And the inhibition ([6]; single agent, at 5 µM)?
The inhibition was -22.6%.

And the inhibition ([7]; at 0.5 µM)?
The inhibition was -75% (inactive).

What about the inhibition ([7]; measured here: combination with BGB at IC20, at 0.5 µM) of the same molecule?
Its inhibition is -54.3%.

What about the inhibition ([7]; measured here: combination with cisplatin at IC20, at 0.5 µM) of the same molecule?
The inhibition was -113%.

What about the inhibition ([8]; at 0.5 µM) of the same molecule?
The inhibition was 0.23% (inactive).

And the inhibition ([8]; measured here: combo with BGB at IC20, at 0.5 µM)?
The inhibition was -6.04%.

And the inhibition ([8]; measured here: combo with cisplatin at IC20, at 0.5 µM)?
The inhibition was 5.01%.

What about the inhibition ([9]; at 0.5 µM) of the same molecule?
The inhibition was -3.45% (inactive).

And the inhibition ([9]; measured here: inhibition with BGB combination, at 0.05 µM)?
Its inhibition is -24.1%.

And the inhibition ([9]; measured here: inhibition with cisplatin combination, at 0.05 µM)?
The inhibition was -15.6%.

What about the inhibition ([10]; at 0.5 µM) of the same molecule?
The inhibition was -24.3% (inactive).

And the inhibition [10, 20]?
The inhibition was -26.3%.

And the inhibition [10, 21]?
The inhibition was -19.2%.

And the inhibition ([11]; at 0.5 µM)?
Its inhibition is -23.5% (inactive).

And the inhibition ([11]; measured here: BGB combination, at 0.5 µM)?
Its inhibition is -21%.

And the inhibition ([11]; measured here: BGB combination, at 5 µM)?
Its inhibition is -30.2%.

And the inhibition ([11]; measured here: cisplatin combination, at 0.5 µM)?
Its inhibition is -40.5%.

What about the inhibition ([11]; measured here: cisplatin combination, at 5 µM) of the same molecule?
Its inhibition is -24%.

And the inhibition ([12]; BGB combination, concentration series, at 5 µM)?
The inhibition was -13.7%.

And the inhibition ([12]; at 0.5 µM)?
The inhibition was -12.8% (inactive).

What about the inhibition ([12]; cisplatin combination, concentration series, at 5 µM) of the same molecule?
The inhibition was 3.23%.

And the inhibition [13]?
Its inhibition is -10.9% (inactive).

And the inhibition ([13]; measured here: combo with BGB IC20)?
The inhibition was -14.8%.

What about the inhibition ([13]; measured here: combo with cisplatin IC20) of the same molecule?
The inhibition was -13.4%.

And the inhibition ([14]; at 0.5 µM)?
Its inhibition is -17.1% (inactive).

And the inhibition ([14]; cisplatin combination, at 0.5 µM)?
Its inhibition is 5.31%.

What about the inhibition ([14]; cisplatin combination, at 5 µM) of the same molecule?
The inhibition was -38.2%.

What about the inhibition ([14]; measured here: BGB IC40 combination 0.05 uM, at 0.05 µM) of the same molecule?
The inhibition was -1.75%.

And the inhibition ([14]; single agent, at 5 µM)?
Its inhibition is -40.2%.

And the inhibition ([15]; at 0.5 µM)?
The inhibition was -19.6% (inactive).

What about the inhibition ([15]; cisplatin combo, at 5 µM) of the same molecule?
The inhibition was 13.2%.

And the inhibition ([15]; measured here: BGB IC40 combination, at 0.05 µM)?
Its inhibition is -21.9%.

What about the inhibition [15, 20] of the same molecule?
Its inhibition is -3.15%.

And the inhibition ([15]; single agent, at 5 µM)?
The inhibition was -16.1%.

And the inhibition ([16]; at 0.5 µM)?
The inhibition was -42.7% (inactive).

What about the inhibition [16, 18] of the same molecule?
The inhibition was -46.3%.

What about the inhibition [16, 19] of the same molecule?
The inhibition was -40.9%.

What about the inhibition ([16]; single agent, at 0.05 µM) of the same molecule?
The inhibition was 5.52%.

What about the inhibition ([16]; single agent, at 5 µM) of the same molecule?
The inhibition was 7.12%.
